Measurements reported in paper PMC6212790, “How bacterial xenogeneic silencer rok distinguishes foreign from self DNA in its resident genome”.
Whole data set: some 33,000 sequences, median “e-score” near -0.038, cut for the highest 2% near 0.33. The sample holds the highest values, similar sequences and a random draw of the others, so the mix is not that of the screen.

biological target: T1, GST-Rok-C97-191 (Bacillus subtilis subsp. subtilis str. …, UniProt O34857 97-191); assay: protein binding microarray; Rok is a gene silencer of Bacillus subtilis; high values mean tight binding; details: protein: recombinant; tags: GST (pTH5325, pDEST15-Magic modified); dsDNA, one strand shown
T1 sequence: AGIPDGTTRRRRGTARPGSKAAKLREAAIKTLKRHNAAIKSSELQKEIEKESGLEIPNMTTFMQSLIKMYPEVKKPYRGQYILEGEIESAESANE
Outline: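 Every oligonucleotide joins a 25-mer constant primer to a 35-mer variable part drawn from a de Bruijn sequence of order 10, so each non-palindromic 8-mer appears at least 32 times and each palindromic 8-mer 16 times. The preference for every 8-mer is reported as a unitless, rank-based enrichment score (E-score). This score spans 0.5 for the most favored 8-mer to −0.5 for the most disfavored.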

First: GACAAATA
Second: AGCATAAA
The binding signal of the first is lower: 0.111 E-score for the first, 0.179 E-score for the second.

Going from AGCATAAG to AGCATAAT, the binding signal rises from -0.133 E-score to 0.369 E-score.

Going from CGTTGTCA to TCTATGCA, the binding signal rises from 0.0104 E-score to 0.172 E-score.

Going from AATATTGG to AATATTCG, the binding signal rises from -0.0277 E-score to 0.307 E-score.

Going from AATATTCC to AATATTGT, the binding signal rises from 0.106 E-score to 0.372 E-score.

Compared with AATATTCT, AATATTGA is lower in binding signal: 0.347 E-score for the first, 0.22 E-score for the second.

Compared with AAACATTC, CGATGTCA is lower in binding signal: 0.0952 E-score for the first, -0.131 E-score for the second.

Going from GGTCCCAA to ATGGACGC, the binding signal rises from -0.183 E-score to -0.141 E-score.

Going from AGTAACTA to ACTAACTA, the binding signal falls from 0.436 E-score to 0.367 E-score.

Going from GGTAACGA to GGTAACTA, the binding signal rises from 0.0496 E-score to 0.336 E-score.

Compared with GCTAACTA, ACTAACTG is lower in binding signal: 0.324 E-score for the first, 0.16 E-score for the second.

First: AGTAACTC
Second: AGTAACTG
The binding signal of the first is lower: 0.0388 E-score for the first, 0.124 E-score for the second.

First: CGTAACTA
Second: GTTCAACA
The binding signal of the first is higher: 0.314 E-score for the first, 0.0437 E-score for the second.

First: GTAACTGA
Second: TCATGAAA
The binding signal of the first is higher: 0.203 E-score for the first, 0.0251 E-score for the second.

First: GTGACCGA
Second: CCACAATA
The binding signal of the first is lower: 0.048 E-score for the first, 0.2 E-score for the second.

Compared with GACCTAGC, AGCTACGA is higher in binding signal: -0.0362 E-score for the first, 0.191 E-score for the second.

Compared with ACATGACC, AATAAGAC is lower in binding signal: 0.104 E-score for the first, 0.0721 E-score for the second.

Going from AGCTAGAT to AACTAGAT, the binding signal rises from 0.152 E-score to 0.388 E-score.

Going from AACTAGAC to TGCTAGAA, the binding signal rises from 0.193 E-score to 0.364 E-score.

First: TACTAGAA
Second: AGCTAGAA
The binding signal of the first is higher: 0.348 E-score for the first, 0.322 E-score for the second.

First: AACTAGAG
Second: CACTAGAA
The binding signal of the first is lower: 0.0733 E-score for the first, 0.304 E-score for the second.

Compared with AACTAGAA, GACTAGAA is lower in binding signal: 0.363 E-score for the first, 0.206 E-score for the second.

First: ACCTAGAA
Second: GGCTAGAA
The binding signal of the first is higher: 0.142 E-score for the first, -0.162 E-score for the second.

Compared with GCCGCAAC, CAGCAGGA is lower in binding signal: -0.128 E-score for the first, -0.178 E-score for the second.

First: AACATCAT
Second: AACATCTT
The binding signal of the first is lower: 0.00751 E-score for the first, 0.0861 E-score for the second.

Compared with GTAACCAA, CTAGACCA is lower in binding signal: 0.000641 E-score for the first, -0.196 E-score for the second.

Compared with ACATGTTA, CGAATGAG is lower in binding signal: 0.144 E-score for the first, -0.0259 E-score for the second.

Compared with ATGCTCCG, CAGCCTTA is lower in binding signal: -0.113 E-score for the first, -0.151 E-score for the second.

Going from CATAGCTC to ACGCGGAA, the binding signal falls from 0.00142 E-score to -0.0676 E-score.

Going from AGTAGATA to GCTAGATA, the binding signal falls from 0.456 E-score to 0.288 E-score.

First: GGTAGATA
Second: CGTAGATA
The binding signal of the first is higher: 0.432 E-score for the first, 0.21 E-score for the second.

First: AGTAGATC
Second: AGTAGATG
The binding signal of the first is higher: 0.323 E-score for the first, 0.29 E-score for the second.

Compared with ACCCGCAA, AACTAGCT is higher in binding signal: -0.0817 E-score for the first, 0.342 E-score for the second.

Going from AACTAGCG to GACTAGCA, the binding signal falls from 0.256 E-score to 0.101 E-score.

Going from AACTAGCA to AACTAGCC, the binding signal falls from 0.346 E-score to 0.107 E-score.

Compared with CACTAGCA, AGAAGAAA is higher in binding signal: -0.154 E-score for the first, 0.00841 E-score for the second.

Going from CTCTTTCC to AACACCCA, the binding signal falls from -0.0674 E-score to -0.114 E-score.

First: CACGTATA
Second: GACGTATA
The binding signal of the first is higher: 0.228 E-score for the first, 0.174 E-score for the second.

First: TACGTATA
Second: TGGAGCCA
The binding signal of the first is higher: 0.349 E-score for the first, -0.182 E-score for the second.

First: GGCGAAGA
Second: GTTAAAAC
The binding signal of the first is lower: -0.0389 E-score for the first, 0.0593 E-score for the second.

Compared with CCAACTGA, ATATAAAA is higher in binding signal: -0.0233 E-score for the first, 0.338 E-score for the second.

First: GTATAAAC
Second: ATATAAAG
The binding signal of the first is higher: 0.137 E-score for the first, 0.135 E-score for the second.

First: ATAAAAAT
Second: CTATAAAA
The binding signal of the first is higher: 0.28 E-score for the first, 0.229 E-score for the second.

First: CTATAAAC
Second: ATATAAAC
The binding signal of the first is lower: 0.291 E-score for the first, 0.33 E-score for the second.

First: TTATAAAA
Second: ATATAAAT
The binding signal of the first is lower: 0.218 E-score for the first, 0.419 E-score for the second.

Compared with CGGAGACG, CGTGTAGC is higher in binding signal: -0.133 E-score for the first, -0.0895 E-score for the second.

First: CTAGAGAC
Second: CGAACTAG
The binding signal of the first is lower: 0.0353 E-score for the first, 0.299 E-score for the second.

Going from AGAACTAA to AGAACTAC, the binding signal rises from 0.259 E-score to 0.369 E-score.

First: CGAACTAA
Second: CGAACTAC
The binding signal of the first is lower: 0.135 E-score for the first, 0.373 E-score for the second.

AGAACTAT was tested, and the binding signal was 0.268 E-score.
